Hits are enriched below; roughly 2.4% of the tested compounds scored in any of these assays.
D2 antag: antagonists of human D2 dopamine receptor | P14416 | inhibition, % at 10 µM | actives 2% (n = 340,000) | HEK293 TREx D2 cells, calcium flux, dopamine EC80 | AID 485344; in the data active = inhibition above about 30%; inactive = below that, where a call was filed; note: 0% is about no effect
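Cells plated overnight at 30 C with tetracycline; no-wash calcium dye, 30–90 min RT; 10 s baseline; compound pinned; 180 s read; EC80 dopamine added; another 180 s read.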
D2 ag-1: agonists of human D2 dopamine receptor. HEK293 T-REx D2 cells, calcium flux agonist mode. actives 0.53% (n = 340,000). P14416. AID 485358. activation, % at 2 µM;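 active = activation over 3 SD above normal in the single-dose calcium agonist read, cut at about 30% in these data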; note: 0% is about no effect
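Calcium-flux readout, 1 cycle/sec over 180 s following compound pin transfer, in inducible HEK293 Trex D2 cells (force-coupled); dopamine controls included. Positive calcium responses during this window marked compounds as potential agonists.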
D2 ag-2: human D2 receptor agonism in beta-arrestin assay; P14416; DiscoveRx PathHunter D2 beta-arrestin, luminescence, 90 min; 100% = 57 uM dopamine signal; activation, % (no concentration beside the values); actives 0.084% (n = 360,000); AID 624465; in the data active = activation above about 40%; inconclusive = between about 15% and that limit
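Agonist mode: compounds alone added to overnight-plated D2 PathHunter cells for 90 min at 37 C, with 57 uM final dopamine (EC100) defining full response. Beta-arrestin recruitment detected by chemiluminescent reagent, read after 1 h at ambient temperature.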
D2 PAM-1: potentiates the human D2 dopamine receptor allosterically | potentiation, % (no concentration beside the values) | P14416 | DiscoveRx D2 beta-arrestin cells, luminescence, 90 min; 100% = 57 uM dopamine signal | actives 0.23% (n = 360,000); in the data active = potentiation above about 50%; inconclusive = mostly about 30% to 49%
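D2 cells co-treated with compound plus 50 nM dopamine (EC20) for 90 min at 37 deg C to detect potentiation. Beta-arrestin recruitment was read as enzyme-fragment luminescence after 1 h at ambient temperature. Full response was set by 57 uM dopamine.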
D2 PAM-2: positively modulates the human D2 dopamine receptor allosterically; P14416; HEK293 T-REx D2, calcium flux, EC20 dopamine potentiation; potentiation, % at 10 µM; actives 0.34% (n = 340,000); AID 485347;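 active = potentiation over 3 SD above the plate norm, cut at about 30% in these data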; note: 0% is about no effect
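Potentiation of an EC20 dopamine calcium response measured kinetically over 180 s, after a preceding 180 s compound-only read flagging agonists. Cells: inducible Hek293 Trex D2 line, 4000/well, cultured overnight at 30 C before dye loading.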
D3 ag: activates human D3 dopamine receptor beta-arrestin recruitment; shares compounds with D2 ag-1; DiscoveRx D3 beta-arrestin cells, luminescence, 90 min; Potency, µM (doses to about 76.9 µM), inactives show at the highest dose activation, actives largely listed as activators; actives 4% (n = 2,300); AID 720506;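 note: potency is the fitted concentration of half-maximal effect; 100% = dopamine control response; nearly all actives have a fitted effect of over 70% in size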
Target sequence (P35462 whole entry, looked up): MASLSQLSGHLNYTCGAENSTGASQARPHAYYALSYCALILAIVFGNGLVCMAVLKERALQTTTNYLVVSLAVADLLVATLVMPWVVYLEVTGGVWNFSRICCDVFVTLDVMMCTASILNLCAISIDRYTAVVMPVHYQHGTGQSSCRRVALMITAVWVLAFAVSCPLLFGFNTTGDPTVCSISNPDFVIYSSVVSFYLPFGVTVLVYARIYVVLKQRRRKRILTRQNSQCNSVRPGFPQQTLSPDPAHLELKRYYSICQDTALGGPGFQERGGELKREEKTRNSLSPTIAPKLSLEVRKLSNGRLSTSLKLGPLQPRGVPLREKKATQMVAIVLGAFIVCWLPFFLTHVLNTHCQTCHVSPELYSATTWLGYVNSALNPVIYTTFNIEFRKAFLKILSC
D2 ag-3: D2 receptor agonism, beta-arrestin counterscreen | shares compounds with D2 ag-1 | DiscoveRx PathHunter D2 beta-arrestin, luminescence, 90 min; response scale: percent relative to full dopamine signal | Potency, µM (top dose mostly 76.9 µM), for inactives: top-dose activation, most hits filed as activators | actives 5.9% (n = 2,300) | AID 720507; note: potency is the fitted concentration of half-maximal effect; % of control where 0% means no effect; nearly all actives have a fitted effect of over 70% in size
* marks the source's active call; other numbers are inactive results; ? = inconclusive; · = no result shown. Unless noted, calls come from the whole dose curve; as a rule, active = well fitted activation curve with a large enough effect; inconclusive = small, poorly fitted or top-dose-only effect; inactive = flat fitted curve, though single readings scatter.

SMILES	D2 antag	D2 ag-1	D2 ag-2	D2 PAM-1	D2 PAM-2	D3 ag	D2 ag-3
COc1ccccc1CNCC(=O)Nc1cc(S(=O)(=O)N2CCCCCC2)ccc1Cl	85*	0	1	-21	-5	23%	30%
CCOC(=O)NC(=O)CSc1nc(-c2ccc(C)c(C)c2)cn1-c1ccccc1	8	-1	-1	15	9	8%	6%
CSCCC(NC(=O)c1ccccc1Cl)C(=O)Nc1ccncc1 (centres undefined)	-1	1	-3	-8	15	1%	?
Cc1cc(C)c(NC(=O)c2c(C)oc3c2C2=NCCN2C=N3)c(C)c1	·	-1	·	·	2	·	·
Cc1ccccc1S(=O)Cc1ccc(C(=O)NC2CCCCCC2)o1 (centres undefined)	·	1	·	·	-1	·	·
Cc1ccc2c(c1)N(C(=O)CCC(=O)N1CCN(c3ccccn3)CC1)CC(C)O2 (centres undefined)	-12	50*	-4	-3	-18	12%	9%
O=C(CN1CCN(c2ccccn2)CC1)Nc1cccc(S(=O)(=O)N2CCOCC2)c1	7	42*	4	14	-15	23%	?
CC12C(=O)N(c3cccc4cccnc34)C(=O)C1C1C=CC2C1 (centres undefined)	-5	-1	0	-3	-2	·	·
O=C(NCCc1ccc(Cl)cc1)c1ccc2c(c1)N(Cc1ccccc1)C(=O)CS2	·	1	·	·	17	·	·
O=C(Nc1ccc(N2CCOCC2)cc1)c1ccc(S(=O)(=O)N2CCCCC2)cc1	4	2	-2	-15	-10	-2%	-1%
Cc1ccc(S(=O)(=O)NCCC(=O)NCCCSc2ccccc2)cc1	-12	-2	-3	-4	8	1%	5%
O=C(c1cccs1)N1CCN(C/C=C/c2ccccc2)CC1	69*	53*	5	-22	-24	?	?
COc1cccc(-n2c(N)cc(=O)nc2SCC(=O)N2CCN(c3ccccc3)CC2)c1	9	21	-2	-6	-9	-5%	6%
CCC(=O)N1C(Cc2ccccc2)COC1(C)C (centres undefined)	-3	41*	-3	-4	-18	-8%	-5%
COC(=O)NC(=S)Nc1ccc(Oc2ccc(Cl)cc2)c(Cl)c1	2	1	-2	-6	-10	·	·
CC(C)NC(=O)C1(C)CCN1C(=O)c1ccc2c(c1)OCO2 (centres undefined)	·	·	2	-2	·	·	·
CCCNC(=O)C(Cc1ccc(Cl)cc1)NC(=O)c1ccc(C#N)cc1 (centres undefined)	2	0	-9	-1	1	-2%	-4%
CCOC(=O)c1sc(NC(=O)CSCc2c(C)noc2C)nc1C	-7	-1	10	-3	1	-5%	-4%
COc1cccc(N2CCN(C(=O)Cn3cnc4onc(-c5ccc(F)cc5)c4c3=O)CC2)c1	·	-1	·	·	2	·	·
C=CCC(C(=O)Oc1c(C(C)(C)C)cc(C)cc1C(C)(C)C)c1ccccc1 (centres undefined)	-11	0	-2	-2	1	-7%	-4%
Cc1n[nH]c(C)c1S(=O)(=O)N1CCC(C(=O)N2CCn3c2nc2ccccc23)CC1	39*	48*	-7	-34	-8	-29%	-12%
O=C(NCCCN1CCN(c2ccccc2F)CC1)C1CC(=O)N(C2CCCC2)C1 (centres undefined)	84*	78*	6	-2	-18	?	?
O=C(NCCN1CCN(c2ccccc2)CC1)c1ccc2c(c1)[nH]c(=S)n1c3ccccc3nc21	34*	48*	3	-25	-17	?	12%
COc1ccc(CN2CCN(Cc3cc4ccccc4o3)CC2CCO)cc1C (centres undefined)	25	66*	?	-19	-17	-1%	13%
COc1ccc(OC)c(NC(=O)c2cccc(N3C(=O)C4C5CCC(C5)C4C3=O)c2)c1 (centres undefined)	·	·	11	5	·	19%	?
SMILES	D2 antag	D2 ag-1	D2 ag-2	D2 PAM-1	D2 PAM-2	D3 ag	D2 ag-3
O=C(/C=C/c1ccc(F)cc1)NC(=S)N1CCN(c2ccccn2)CC1	-15	35*	5	-7	-21	5%	11%
O=C(CN1CCN(c2ccccn2)CC1)Nc1ccc(F)c(F)c1	18	52*	?	3	-18	?	16%
Cc1nc2ccc(NC(=O)c3ccc(Cl)c([N+](=O)[O-])c3)cc2s1	-15	0	-2	4	7	·	·
CC1=C(C(=O)OC2CCCCC2)C(c2cccnc2)n2nnnc2N1 (centres undefined)	-4	61*	0	-2	-19	18%	11%
Cc1ccccc1CN1CCN(CC(=O)NCCCN2CCN(c3ccc(F)cc3)CC2)C1=O	64*	5	-2	-37	-16	0%	22%
O=C(CCN1CCN(c2ccccc2)CC1)Nc1nccs1	93*	71*	14	-28	-31	25%	16%
Cc1ccccc1CN1CCN(C(=O)c2ccco2)CC1	70*	81*	47*	26	-28	?	20µM*
O=C1CCC(C(=O)N2CCN(c3ccccc3)CC2)CN1CC1CCCCC1 (centres undefined)	19	62*	6	-14	-24	14%	?
COc1ccc(C)cc1NC(=O)c1ccc(CN2CCN(c3ccccc3)CC2)cc1	89*	80*	?	21	-24	14%	?
CC(C)(C)C1COc2ccccc2N1C(=O)c1ccccc1Cl (centres undefined)	-4	2	-12	-1	11	·	·
O=C(CCCCn1c(=O)c2ccccc2n(CC(=O)Nc2cccc(F)c2)c1=O)NCCc1ccccc1	·	-1	·	·	·	·	·
COc1ccc(S(=O)(=O)NCCS(=O)(=O)N2CCN(c3ccccc3)CC2)cc1OC	·	2	·	·	8	·	·
OCC[C@H]1C[C@@H](O)[C@H](O)[C@@]2(Cc3ccccc3CO2)O1	0	0	-3	-7	9	-5%	-4%
Cc1c(NC2=C(Cl)C(=O)N(c3ccccc3Cl)C2=O)c(=O)n(-c2ccccc2)n1C	-4	44*	0	-6	-19	-5%	-4%
O=S(=O)(/C=C/c1ccccc1)N1CCN(c2ccccc2)CC1	-1	0	1	-1	-7	·	·
Cc1ccc2c(c1)cc(C(=O)NCc1ccc(F)cc1)n2C	·	0	·	·	-1	·	·

From PubChem
